# This is a sample that favours compounds with a hit; in the whole collection about 1.3% have one here.
# EPAC1 antagonist: qHTS for Antagonist of cAMP-regulated guanine nucleotide exchange factor 3 (EPAC1): primary screen; Rap guanine nucleotide exchange factor 3 (Homo sapiens), O95398; EPAC1 GEF assay, Rap1b-BODIPY-GDP exchange fluorescence; Potency, µM (titrated, usually from 115 µM), without a hit: top-dose activity change, negative = inhibition, actives largely listed as inhibitors; 360,000 tested, 0.14% active; AID 720709, 2013;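 note: plate controls were vehicle for no effect and positive control for full effect; nearly all actives have a fitted effect of over 50% in size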
# EPAC2 antagonist: qHTS for Antagonist of cAMP-regulated guanine nucleotide exchange factor 2 (EPAC2): primary screen. Rap guanine nucleotide exchange factor 4 (Homo sapiens), Q8WZA2. EPAC2 GEF exchange of Rap1B-BODIPY-GDP, fluorescence. Potency, µM (top dose mostly 114 µM), for the others: at the top dose activity, negative = inhibition, usual class: inhibitors. 360,000 tested, 0.18% active; note: % is set by controls: 0 for no effect and ±100 for the full control effect; nearly all actives have a fitted effect of over 45% in size
# Target sequence (Q8WZA2 whole entry, looked up): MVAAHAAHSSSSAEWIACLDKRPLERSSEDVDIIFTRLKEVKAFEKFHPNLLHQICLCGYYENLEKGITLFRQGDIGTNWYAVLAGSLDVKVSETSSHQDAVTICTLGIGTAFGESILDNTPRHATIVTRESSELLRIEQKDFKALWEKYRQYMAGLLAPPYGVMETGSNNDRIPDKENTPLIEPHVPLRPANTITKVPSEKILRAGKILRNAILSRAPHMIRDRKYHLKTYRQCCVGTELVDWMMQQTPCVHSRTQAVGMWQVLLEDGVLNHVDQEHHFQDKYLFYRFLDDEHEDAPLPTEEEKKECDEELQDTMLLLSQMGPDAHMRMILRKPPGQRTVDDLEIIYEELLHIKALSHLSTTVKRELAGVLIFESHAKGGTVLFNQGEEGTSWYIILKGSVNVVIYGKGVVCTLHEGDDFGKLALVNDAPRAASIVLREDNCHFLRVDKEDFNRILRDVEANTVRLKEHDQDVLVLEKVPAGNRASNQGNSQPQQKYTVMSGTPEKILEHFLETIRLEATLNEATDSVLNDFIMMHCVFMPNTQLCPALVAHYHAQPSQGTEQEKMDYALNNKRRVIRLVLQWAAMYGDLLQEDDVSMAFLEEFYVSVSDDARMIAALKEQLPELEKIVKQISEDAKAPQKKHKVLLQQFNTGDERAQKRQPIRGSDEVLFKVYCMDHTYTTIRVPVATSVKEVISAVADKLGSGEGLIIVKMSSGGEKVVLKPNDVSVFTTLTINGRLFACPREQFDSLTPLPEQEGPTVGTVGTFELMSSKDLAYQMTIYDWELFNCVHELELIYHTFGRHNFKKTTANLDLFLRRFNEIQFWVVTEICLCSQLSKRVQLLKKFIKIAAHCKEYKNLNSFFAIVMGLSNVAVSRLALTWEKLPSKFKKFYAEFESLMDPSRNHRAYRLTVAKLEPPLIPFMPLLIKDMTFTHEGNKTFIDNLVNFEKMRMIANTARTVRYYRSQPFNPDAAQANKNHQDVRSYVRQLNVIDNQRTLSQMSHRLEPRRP
# EPAC2 ag: qHTS for Agonist of cAMP-regulated guanine nucleotide exchange factor 4 (EPAC2): primary screen | Rap guanine nucleotide exchange factor 4 (Homo sapiens), Q8WZA2 | EPAC2 activation, biochemical qHTS; response scale: 100% = 6.5 mM cAMP response | Potency, µM (titrated, usually from 154 µM), inactives show top-dose activation, most hits filed as activators | 360,000 tested, 0.079% active | AID 720711, 2013; note: nearly all actives have a fitted effect of over 50% in size
#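 Exchange assay: 100 nM EPAC2 with 250 nM Rap1B-BODIPY-GDP and 50 uM GDP. Fluorescence (ex 480/em 540 nm) read every 5 min for 30 min at room temperature. Data normalized to 6.5 mM cAMP as agonist control.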
# EPAC1 agonist: qHTS for Agonist of cAMP-regulated guanine nucleotide exchange factor 3 (EPAC1): primary screen. AID 720707, 2013. 360,000 tested, 0.073% active. Potency, µM (titrated, usually from 154 µM), for inactives: top-dose activation, hits mostly activators. EPAC1 agonist qHTS, biochemical assay; response scale: 100% = response to 6.5 mM cAMP; note: nearly all actives have a fitted effect of over 60% in size
#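 Multi-concentration qHTS readout: loss of Rap1B-bound BODIPY-GDP fluorescence driven by 100 nM EPAC1 with excess GDP (50 uM), monitored kinetically at room temperature; agonist response expressed relative to 6.5 mM cAMP.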
# USP1-UAF1 inh: Inhibitors of USP1/UAF1: Primary Screen. Ubiquitin carboxyl-terminal hydrolase 1 (Homo sapiens), O94782. recombinant USP1/UAF1, Ub-Rhodamine cleavage fluorescence. Potency, µM (titrated, usually from 57.1 µM), for inactives: top-dose activity change, negative = inhibition, actives largely listed as inhibitors. 390,000 tested, 0.23% active; note: % is set by controls: 0 for no effect and ±100 for the full control effect; nearly all actives have a fitted effect of over 60% in size
#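 USP1/UAF1 complex at 1 nM was preincubated with compound for 15 min at room temperature, then Ub-Rho substrate (150nM final) was added. Fluorescence (480/540 nm) was read kinetically, 6 reads every 60 seconds.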
# ALOX12 inh: Primary qHTS assay for inhibitors of human arachidonate 12S-lipoxygenase (ALOX12): Round 2. purified 12hLO, xylenol orange hydroperoxide absorbance. Potency, µM (top dose mostly 108 µM), for inactives: at the top dose activity change, negative = inhibition, actives largely listed as inhibitors. 580,000 tested, 1.1% active; note: % is set by controls: 0 for no effect and ±100 for the full control effect
#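 Purified human 12hLO (150 nM final) in 25 mM Hepes, 0.01% Triton X-100, pH 7.0 was preincubated 15 min at room temperature with compound. Then 40 uM arachidonic acid was added, 30 min. Hydroperoxide was read by Fe-XO absorbance ratio 573/405 nm.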
# * = called active by the depositor; ? = inconclusive; nt = no result given; [ ] = dose if it differs, or a comment. Calls come from the whole dose curve; as a rule, active = well fitted curve in the direction sought with a large enough effect; inconclusive = small, poorly fitted or top-dose-only effect, or another doubt; inactive = no such curve, though single readings can be large; an effect the other way counts as inactive or inconclusive. Potency is the fitted concentration of half-maximal effect.
SMILES,EPAC1 antagonist,EPAC2 antagonist,EPAC2 ag,EPAC1 agonist,USP1-UAF1 inh,ALOX12 inh
N#Cc1ccc(-c2nc3ccc(Br)cn3c2Cc2ccccc2)cc1,9%,0%,2%,-5%,-24%,?
Cc1ccc(C)c2sc(N3CCN(C(=O)c4ccco4)CC3)nc12,nt,nt,nt,nt,-12%,?
CC(C(=O)Nc1cccc(Cl)c1Cl)N1CCN(c2ccccc2O)CC1 (centres undefined),nt,nt,nt,nt,nt,3%
Fc1ccc(N/N=C2/CCSc3sccc32)c(F)c1,11%,4%,8%,-3%,?,35µM*
CCOC(=O)/C(=C/C=C1\Sc2cc(C)c(C)cc2N1CC)C(C)=O,4%,114%,31%,20%,25µM*,-24%
CCOc1c(Br)cc(/C=C/C(=O)c2ccccc2)cc1OC,nt,nt,nt,nt,nt,-3%
Oc1ccc2ccccc2c1CNc1ccc(Br)cc1,-14%,?,20%,16%,-11%,3.5µM*
COc1ccc2c(c1)c1ccc3c(c1n2C)C(=O)C=CC3=O,-25%,-14%,4%,-5%,-19%,0.71µM*
O=S(=O)(Nc1cc(Sc2ncn[nH]2)c(O)c2ccccc12)c1ccccc1,?,?,26%,5%,2.2µM*,?
O=C(NNc1ccnc2cc(Cl)ccc12)C1CCCCC1,13%,-3%,7%,13%,-2%,?
COc1ccc(-c2cccc(CN3CCCC(C)(NC(C)=O)C3)c2)cc1OC (centres undefined),nt,nt,nt,nt,nt,-9%[176 µM]
Cc1cccc(-n2c3nc(=O)[nH]c(=O)c-3cc3cc([N+](=O)[O-])ccc32)c1,4%,-1%,-5%,4%,?,?
O=C(NC(=S)Nc1ccc(Cl)c(C(=O)O)c1)c1ccc(OCc2ccccc2)cc1,-4%,-7%,4%,-4%,-23%,3.5µM*
COc1ccc(C=CC(=O)c2cc(O)ccc2O)cc1,-7%,-9%,9%,-3%,-25%,?
CC(=O)c1sc(N/N=C\c2c(O)ccc3ccccc23)nc1C,2%,16%,6%,12%,-17%,40µM*
CCS(=O)(=O)NCC1(COc2ccc(S(C)(=O)=O)cc2)C[C@@H](O)[C@@H](O)C1 (some centres undefined),nt,nt,nt,nt,nt,13µM*
COc1ccc(-c2nn3c(C4CCCCC4)nnc3s2)cc1OC,-14%,-2%,8%,4%,-10%,?
CCOC(=O)C1=C[C@@H](C)N(S(=O)(=O)c2ccc(C)cc2)[C@H]1c1ccccc1,-21%,-7%,13%,-4%,nt,?
S=C(Nc1nc2c(s1)CCCC2)NC1CC1,-7%,-3%,-5%,2%,-11%,45µM*
Cc1cccc(CNc2ccnc(-c3ccc(N(C)C)cc3)n2)c1,nt,nt,nt,nt,nt,-30%
O=C(Nc1cc(Br)c(O)c(Br)c1)c1cccc(NC(=O)c2ccco2)c1,?,24%,17%,-3%,-18%,?
Cc1nnc(Sc2cc(NCCCO)c([N+](=O)[O-])c3nonc23)s1,40µM*,18%,14%,3%,14µM*,?
Fc1ccc(N/N=C/c2ccc(F)c(F)c2)c(F)c1,nt,nt,nt,nt,nt,7.9µM*
Cc1ccc(Cc2c(-c3ccc(Cl)cc3)nc3c(Cl)cc(C(F)(F)F)cn23)cc1,-21%,2%,3%,1%,nt,35µM*
O=C(N/C=C/c1ccco1)OCc1ccccc1,6%,3%,6%,-1%,-15%,40µM*
